Assay results as given in PubChem BioAssay (Tox21).
Values joined by “and” are separate entries in the source; they are usually repeats but may differ in a detail not shown here. Identical values can stand only once. Results filed as inconclusive are left out. Entries that show only a call come without a potency. Where a structure was tested more than once in an assay, its records may differ in their call. Active and inactive are the calls of the source. Calls follow the shape of the dose curve; as a rule, active = well fitted curve in the direction sought with a large enough effect in the repeat runs; inconclusive = weak or mixed curves; inactive = no such curve, though single readings can be large; an effect the other way counts as inactive or inconclusive.

What was measured:
[1] = qHTS RealTime-Glo MT Cell Viability Assay in HepG2 cells - 40 hour (AID 1224870); also: nearly all actives have a fitted effect of over 50% in size; also: potency is read from the fitted curve at half-maximal effect
Method in brief: (§1)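 HepG2 cells mixed with RealTime-Glo MT reagents (NanoLuc plus cell-permeant prosubstrate) were seeded at 600 cells/well, incubated 5 h at 37 C/5% CO2, then pinned with compounds in DMSO; nonlytic luminescence tracked viability during 40 h treatment.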

[2] = A CellTox Green Cytotoxicity Assay to monitor cytotoxicity in HEK293 cells - 40 hour (AID 1224871); also: nearly all actives have a fitted effect of over 45% in size; also: potency is read from the fitted curve at half-maximal effect
Method in brief: (§2)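 Fluorescence intensity, read at 0, 8, 16, 24, 32 and 40 h of compound treatment, reflected dye binding to DNA of dead HEK293 cells; compounds (23 nL, DMSO) were added 5 h after plating cells with reagent.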

[3] = qHTS RealTime-Glo MT Cell Viability Assay in HEK293 cells - 16 hour (AID 1224872); also: nearly all actives have a fitted effect of over 50% in size; also: potency is read from the fitted curve at half-maximal effect
Method in brief: (§3)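 Reads taken at 0, 8, 16, 24, 32 and 40 h from the same wells. HEK293 cells (600/well) carried RealTime-Glo reagents from seeding, with compound added after a 5 h settle at 37 C.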

[4] = qHTS RealTime-Glo MT Cell Viability Assay in HepG2 cells - 8 hour (AID 1224873); also: nearly all actives have a fitted effect of over 55% in size; also: potency is read from the fitted curve at half-maximal effect
Method in brief: as §1

[5] = qHTS RealTime-Glo MT Cell Viability Assay in HEK293 cells - 40 hour (AID 1224874); details: RealTime-Glo luminescence; max response: stronger effect = lower value; also: nearly all actives have a fitted effect of over 50% in size; also: potency is read from the fitted curve at half-maximal effect
Method in brief: (§4)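 Viable HEK293 cells reduce a cell-permeant prosubstrate; the product diffuses out and is consumed by NanoLuc in the medium to give light. Compounds went in after a 5 h incubation and plates were read over the treatment course.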

[6] = A CellTox Green Cytotoxicity Assay to monitor cytotoxicity in HEK293 cells - 24 hour (AID 1224875); also: nearly all actives have a fitted effect of over 45% in size; also: potency is read from the fitted curve at half-maximal effect
Method in brief: as §2

[7] = A CellTox Green Cytotoxicity Assay to monitor cytotoxicity in HepG2 cells - 16 hour (AID 1224876); also: nearly all actives have a fitted effect of over 45% in size; also: potency is read from the fitted curve at half-maximal effect
Method in brief: (§5)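 Using 1536-well format, dye-containing HepG2 suspension was seeded, allowed 5 h at 37 C/5% CO2, dosed by pintool with compounds, positive and negative controls, and imaged for fluorescence across 40 h.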

[8] = qHTS RealTime-Glo MT Cell Viability Assay in HepG2 cells - 32 hour (AID 1224877); also: nearly all actives have a fitted effect of over 55% in size; also: potency is read from the fitted curve at half-maximal effect
Method in brief: (§6)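 HepG2 suspension premixed with RealTime-Glo reagents is plated at 600 cells per well and left 5 h at 37 C/5% CO2. Compounds in DMSO then go in, and bioluminescence reflecting viable cell number is recorded over 40 h.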

[9] = A CellTox Green Cytotoxicity Assay to monitor cytotoxicity in HepG2 cells - 24 hour (AID 1224878); also: nearly all actives have a fitted effect of over 45% in size; also: potency is read from the fitted curve at half-maximal effect
Method in brief: as §5

[10] = A CellTox Green Cytotoxicity Assay to monitor cytotoxicity in HepG2 cells - 40 hour (AID 1224879); also: nearly all actives have a fitted effect of over 40% in size; also: potency is read from the fitted curve at half-maximal effect
Method in brief: as §5

[11] = qHTS RealTime-Glo MT Cell Viability Assay in HEK293 cells - 0 hour (AID 1224880); also: nearly all actives have a fitted effect of over 45% in size; also: potency is read from the fitted curve at half-maximal effect
Method in brief: as §4

[12] = A CellTox Green Cytotoxicity Assay to monitor cytotoxicity in HEK293 cells - 32 hour (AID 1224881); also: nearly all actives have a fitted effect of over 40% in size; also: potency is read from the fitted curve at half-maximal effect
Method in brief: as §2

[13] = A CellTox Green Cytotoxicity Assay to monitor cytotoxicity in HepG2 cells - 0 hour (AID 1224882); also: nearly all actives have a fitted effect of over 35% in size; also: potency is read from the fitted curve at half-maximal effect
Method in brief: as §5

[14] = A CellTox Green Cytotoxicity Assay to monitor cytotoxicity in HepG2 cells - 32 hour (AID 1224883); also: nearly all actives have a fitted effect of over 50% in size; also: potency is read from the fitted curve at half-maximal effect
Method in brief: as §5

[15] = A CellTox Green Cytotoxicity Assay to monitor cytotoxicity in HEK293 cells - 8 hour (AID 1224884); also: nearly all actives have a fitted effect of over 35% in size; also: potency is read from the fitted curve at half-maximal effect
Method in brief: as §2

[16] = qHTS RealTime-Glo MT Cell Viability Assay in HepG2 cells - 16 hour (AID 1224885); also: nearly all actives have a fitted effect of over 50% in size; also: potency is read from the fitted curve at half-maximal effect
Method in brief: as §6

[17] = qHTS RealTime-Glo MT Cell Viability Assay in HEK293 cells - 24 hour (AID 1224886); also: nearly all actives have a fitted effect of over 50% in size; also: potency is read from the fitted curve at half-maximal effect
Method in brief: as §3

[18] = qHTS RealTime-Glo MT Cell Viability Assay in HEK293 cells - 8 hour (AID 1224887); also: nearly all actives have a fitted effect of over 50% in size; also: potency is read from the fitted curve at half-maximal effect
Method in brief: as §4

[19] = A CellTox Green Cytotoxicity Assay to monitor cytotoxicity in HEK293 cells - 16 hour (AID 1224888); also: nearly all actives have a fitted effect of over 35% in size
Method in brief: as §2

[20] = qHTS RealTime-Glo MT Cell Viability Assay in HepG2 cells - 0 hour (AID 1224889); also: nearly all actives have a fitted effect of over 50% in size; also: potency is read from the fitted curve at half-maximal effect
Method in brief: as §6

## C1=Cc2cccc3cccc1c23
[1]
  Potency: inactive
[2]
  Potency: 49 µM (active)
[3]
  Potency: inactive
[4]
  Potency: inactive
[5]
  max response: -3.56% (inactive) and 0.553% (inactive)
[6]
  Potency: 49 µM (active)
[7]
  Potency: inactive
[8]
  Potency: inactive
[9]
  Potency: inactive
[10]
  Potency: inactive
[11]
  Potency: inactive
[12]
  Potency: 49 µM (active)
[13]
  Potency: inactive
[14]
  Potency: inactive
[15]
  Potency: inactive
[16]
  Potency: inactive
[17]
  Potency: inactive
[18]
  Potency: inactive
[19]
  Potency: inactive
[20]
  Potency: inactive

## CCN(CC)C(=O)SCc1ccc(Cl)cc1
[1]
  Potency: inactive
[2]
  Potency: inactive
[3]
  Potency: inactive
[4]
  Potency: inactive
[5]
  max response: -8.77% (inactive) and 0.16% (inactive)
[6]
  Potency: inactive
[7]
  Potency: inactive
[8]
  Potency: inactive
[10]
  Potency: inactive
[11]
  Potency: inactive
[12]
  Potency: inactive
[13]
  Potency: inactive
[14]
  Potency: inactive
[15]
  Potency: inactive
[16]
  Potency: inactive
[17]
  Potency: inactive
[18]
  Potency: inactive
[19]
  Potency: inactive
[20]
  Potency: inactive

## S=C1NCCN1
[1]
  Potency: inactive
[2]
  Potency: inactive
[3]
  Potency: inactive
[4]
  Potency: inactive
[5]
  max response: 5.45% (inactive) and 5.82% (inactive)
[6]
  Potency: inactive
[7]
  Potency: inactive
[8]
  Potency: inactive
[9]
  Potency: inactive
[10]
  Potency: inactive
[12]
  Potency: inactive
[13]
  Potency: inactive
[14]
  Potency: inactive
[15]
  Potency: inactive
[16]
  Potency: inactive
[17]
  Potency: inactive
[18]
  Potency: inactive
[19]
  Potency: inactive
[20]
  Potency: inactive

## Nc1c(Cl)cc([N+](=O)[O-])cc1Cl
[1]
  Potency: inactive
[2]
  Potency: inactive
[3]
  Potency: inactive
[4]
  Potency: inactive
[5]
  max response: -14.9% (inactive)
[6]
  Potency: inactive
[7]
  Potency: inactive
[8]
  Potency: inactive
[10]
  Potency: inactive
[12]
  Potency: inactive
[13]
  Potency: inactive
[14]
  Potency: inactive
[15]
  Potency: inactive
[16]
  Potency: inactive
[17]
  Potency: inactive
[18]
  Potency: inactive
[19]
  Potency: inactive
[20]
  Potency: inactive

## OCC(O)CO
[1]
  Potency: inactive
[2]
  Potency: inactive
[3]
  Potency: inactive
[4]
  Potency: inactive
[5]
  max response: -4.06% (inactive) and 6% (inactive)
[6]
  Potency: inactive
[7]
  Potency: inactive
[8]
  Potency: inactive
[9]
  Potency: inactive
[10]
  Potency: inactive
[12]
  Potency: inactive
[13]
  Potency: inactive
[14]
  Potency: inactive
[15]
  Potency: inactive
[16]
  Potency: inactive
[17]
  Potency: inactive
[18]
  Potency: inactive
[19]
  Potency: inactive
[20]
  Potency: inactive

## COC(=O)c1sccc1S(=O)(=O)NC(=O)Nc1nc(C)nc(OC)n1
[1]
  Potency: inactive
[2]
  Potency: inactive
[3]
  Potency: inactive
[4]
  Potency: inactive
[5]
  max response: 4% (inactive) and 6.48% (inactive)
[6]
  Potency: inactive
[7]
  Potency: inactive
[8]
  Potency: inactive
[9]
  Potency: inactive
[10]
  Potency: inactive
[11]
  Potency: inactive
[12]
  Potency: inactive
[13]
  Potency: inactive
[14]
  Potency: inactive
[15]
  Potency: inactive
[16]
  Potency: inactive
[17]
  Potency: inactive
[18]
  Potency: inactive
[19]
  Potency: inactive
[20]
  Potency: inactive

## O=c1oc2ccccc2c(O)c1C(CC(O)c1ccc(-c2ccc(Br)cc2)cc1)c1ccccc1 (stereo unspecified)
[1]
  Potency: inactive
[2]
  Potency: inactive
[3]
  Potency: inactive
[4]
  Potency: inactive
[5]
  max response: -3.76% (inactive) and 7.1% (inactive)
[6]
  Potency: inactive
[7]
  Potency: inactive
[8]
  Potency: inactive
[10]
  Potency: inactive
[11]
  Potency: 18.4 µM (active) and 12 µM (active)
[12]
  Potency: inactive
[13]
  Potency: inactive
[14]
  Potency: inactive
[15]
  Potency: inactive
[16]
  Potency: inactive
[17]
  Potency: inactive
[18]
  Potency: inactive
[19]
  Potency: inactive
[20]
  Potency: 20.7 µM (active) and 21.3 µM (active)

## O=S(=O)(Oc1ccc(Cl)cc1)c1ccc(Cl)cc1
[1]
  Potency: inactive
[2]
  Potency: inactive
[3]
  Potency: inactive
[4]
  Potency: inactive
[5]
  max response: -23.5% (inactive) and -4.71% (inactive)
[6]
  Potency: inactive
[7]
  Potency: inactive
[8]
  Potency: inactive
[9]
  Potency: inactive
[10]
  Potency: inactive
[12]
  Potency: inactive
[13]
  Potency: inactive
[14]
  Potency: inactive
[15]
  Potency: inactive
[16]
  Potency: inactive
[17]
  Potency: inactive
[18]
  Potency: inactive
[19]
  Potency: inactive
[20]
  Potency: inactive

## Oc1cc(Cl)ccc1Oc1ccc(Cl)cc1Cl
[1]
  Potency: 44.7 µM (active)
[2]
  Potency: 44.7 µM (active)
[3]
  Potency: 22.4 µM (active) and 23.9 µM (active)
[4]
  Potency: 22.4 µM (active) and 23.9 µM (active)
[5]
  Potency: 34.1 µM (active)
[6]
  Potency: 22.4 µM (active)
[7]
  Potency: 44.7 µM (active) and 19 µM (active)
[8]
  Potency: 25.1 µM (active)
[9]
  Potency: 22.4 µM (active) and 21.3 µM (active)
[10]
  Potency: 25.1 µM (active) and 23.9 µM (active)
[11]
  Potency: inactive
[12]
  Potency: 22.4 µM (active)
[13]
  Potency: 50.1 µM (active) and inactive
[14]
  Potency: 43 µM (active) and 23.9 µM (active)
[15]
  Potency: 50.1 µM (active) and inactive
[16]
  Potency: 22.4 µM (active) and 23.9 µM (active)
[17]
  Potency: 22.4 µM (active) and 23.9 µM (active)
[18]
  Potency: 35.5 µM (active) and 23.9 µM (active)
[20]
  Potency: inactive

## COP(=O)(OC)OC
[1]
  Potency: inactive
[2]
  Potency: inactive
[3]
  Potency: inactive
[4]
  Potency: inactive
[5]
  max response: 4.65% (inactive)
[6]
  Potency: inactive
[7]
  Potency: inactive
[8]
  Potency: inactive
[9]
  Potency: inactive
[10]
  Potency: 19.7 µM (active) and inactive
[11]
  Potency: inactive
[12]
  Potency: inactive
[13]
  Potency: inactive
[14]
  Potency: 24.7 µM (active) and inactive
[15]
  Potency: 39.2 µM (active) and inactive
[16]
  Potency: inactive
[17]
  Potency: inactive
[18]
  Potency: inactive
[19]
  Potency: inactive
[20]
  Potency: inactive

## C=C(C)[C@H]1Cc2c(ccc3c2O[C@@H]2COc4cc(OC)c(OC)cc4[C@@H]2C3=O)O1
[1]
  Potency: 44.2 µM (active) and 27.5 µM (active)
[2]
  Potency: inactive
[3]
  Potency: 88.2 nM (active) and 15.5 nM (active) and 107 nM (active)
[4]
  Potency: 24.5 µM (active) and inactive
[5]
  Potency: 55.7 nM (active) and 11 nM (active) and 47.7 nM (active)
[6]
  Potency: inactive
[7]
  Potency: inactive
[8]
  Potency: 44.2 µM (active) and 27.5 µM (active)
[9]
  Potency: 49.6 µM (active) and 38.9 µM (active)
[10]
  Potency: 24.9 µM (active) and 24.5 µM (active)
[11]
  Potency: inactive
[12]
  Potency: inactive
[13]
  Potency: inactive
[14]
  Potency: 27.9 µM (active) and 24.5 µM (active)
[15]
  Potency: inactive
[16]
  Potency: 31.3 µM (active) and 27.5 µM (active)
[17]
  Potency: 62.5 nM (active) and 12.3 nM (active) and 47.7 nM (active)
[18]
  Potency: 249 nM (active) and 219 nM (active) and 60.1 nM (active)
[19]
  Potency: inactive
[20]
  Potency: inactive

## CCN(CC)C(=O)/C(Cl)=C(\C)OP(=O)(OC)OC
[1]
  Potency: inactive
[2]
  Potency: inactive
[3]
  Potency: inactive
[4]
  Potency: inactive
[5]
  max response: -0.126% (inactive) and -1.25% (inactive)
[6]
  Potency: inactive
[7]
  Potency: inactive
[8]
  Potency: inactive
[9]
  Potency: inactive
[10]
  Potency: inactive
[12]
  Potency: inactive
[13]
  Potency: inactive
[14]
  Potency: inactive
[15]
  Potency: inactive
[16]
  Potency: inactive
[17]
  Potency: inactive
[18]
  Potency: inactive
[19]
  Potency: inactive
[20]
  Potency: inactive
